Data from PMC4336329 (PLoS ONE, 2015).
The campaign covered roughly 310,000 compounds. About 14,000 (4.5%) showed an effect of 50% or more. Effects have a minus sign here. The full list was thinned out, with strong results kept by preference.

Each compound was assayed against human ether-à-go-go-related gene (hERG) potassium channel (human, UniProt Q12809) (assay: primary screen, population patch clamp on CHO cells stably expressing hERG; higher = less effect of the substance).
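Note: peak tail current of the secondary pulse compared with the same well before compound.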

Chain of human ether-à-go-go-related gene (hERG) potassium channel (Q12809 whole entry, looked up): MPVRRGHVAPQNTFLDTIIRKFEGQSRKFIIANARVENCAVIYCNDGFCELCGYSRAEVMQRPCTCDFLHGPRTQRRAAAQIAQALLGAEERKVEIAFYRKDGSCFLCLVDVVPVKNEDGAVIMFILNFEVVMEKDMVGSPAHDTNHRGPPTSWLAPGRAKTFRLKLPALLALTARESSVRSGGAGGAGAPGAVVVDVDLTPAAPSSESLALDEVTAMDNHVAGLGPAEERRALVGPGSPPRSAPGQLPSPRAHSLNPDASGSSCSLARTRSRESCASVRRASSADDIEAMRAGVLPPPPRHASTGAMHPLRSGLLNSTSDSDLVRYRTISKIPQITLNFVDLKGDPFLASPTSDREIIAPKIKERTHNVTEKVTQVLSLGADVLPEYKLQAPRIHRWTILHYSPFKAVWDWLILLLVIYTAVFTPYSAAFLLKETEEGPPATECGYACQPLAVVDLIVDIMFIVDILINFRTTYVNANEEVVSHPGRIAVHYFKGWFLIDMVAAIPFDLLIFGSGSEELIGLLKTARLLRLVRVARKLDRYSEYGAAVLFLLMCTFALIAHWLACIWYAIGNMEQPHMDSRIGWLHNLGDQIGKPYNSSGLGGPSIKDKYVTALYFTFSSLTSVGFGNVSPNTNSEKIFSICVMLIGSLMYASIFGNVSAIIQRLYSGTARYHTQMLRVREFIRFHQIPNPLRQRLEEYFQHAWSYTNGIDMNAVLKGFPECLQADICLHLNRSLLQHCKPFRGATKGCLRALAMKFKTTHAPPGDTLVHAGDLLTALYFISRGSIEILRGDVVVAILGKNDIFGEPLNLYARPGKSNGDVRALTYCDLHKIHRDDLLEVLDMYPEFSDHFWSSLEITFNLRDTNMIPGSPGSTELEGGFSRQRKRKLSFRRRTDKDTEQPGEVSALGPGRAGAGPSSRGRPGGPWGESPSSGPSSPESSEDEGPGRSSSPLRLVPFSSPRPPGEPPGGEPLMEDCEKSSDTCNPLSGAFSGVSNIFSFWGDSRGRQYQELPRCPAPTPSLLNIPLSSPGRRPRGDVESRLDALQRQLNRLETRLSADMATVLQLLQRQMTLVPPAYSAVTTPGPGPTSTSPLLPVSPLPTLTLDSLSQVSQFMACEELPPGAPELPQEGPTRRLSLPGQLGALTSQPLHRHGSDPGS

Compound	hERG current change (%, negative = inhibition) at 10uM
CC(NC(N)=O)C(=O)OCC(=O)c1ccc(-c2ccccc2)cc1 (stereo not drawn)	10.8%
Cn1c(CCN2CCOCC2)nc2cc(NS(=O)(=O)c3ccccc3)ccc21	-1.84%
CC(=O)Nc1ccc(N=Nc2ccccc2)cc1	8.44%
CCOC(=O)C1(Cc2cccc(OC)c2)CCN(CC2CC=CCC2)CC1 (stereo not drawn)	-71.7%
Fc1ccc(NC(=S)N2CCCC2)cc1Cl	8.95%
O=C(Nc1cc(F)ccc1F)C1CCCN(c2ncnc3c2nc2n3CCCCC2)C1 (stereo not drawn)	-59.5%
Cc1ccc(C(C)C)c(OCC(=O)Nc2ccc(Cl)cn2)c1	-8.82%
O=C1Nc2ccccc2/C1=C/c1ccccc1F	26.3%
CCC(=O)c1ccc(N2CCN(C(=O)c3cc([N+](=O)[O-])ccc3N3CCN(C)CC3)CC2)c(F)c1	-46.4%
Clc1ccc(OCCOCCOc2cccc3cccnc23)c(Br)c1	0.0859%
O=C(c1ccc(Br)cc1)N1CCN(Cc2ccccc2)CC1	-52.2%
O=C(Nc1ccc(F)cc1)c1cc2ccccc2o1	20%
CCS(=O)(=O)Nc1cccc(-c2ccc3nnc(-c4cccnc4)n3n2)c1	-4.03%
CSc1ccc(CN(C)CC(=O)NC(=O)NC(C)(C)C)cc1	-3.83%
CCOC(=O)c1cc(CC)sc1NC(=O)C1CC1	-7.16%
COc1ccc(C(=O)NCCc2ccc(Cl)cc2)cc1S(=O)(=O)N1CCCCC1C (stereo not drawn)	-52.3%
Cc1ccccc1NC(=O)c1nn(C)c(C(=O)Nc2ccccc2C)c1[N+](=O)[O-]	0.0696%
CCOC(=O)CC1C(=O)NCCN1C(=O)c1ccc(C)cc1 (stereo not drawn)	14.9%
CCOc1ccc(-c2c(C)n(-c3ccc(OCC)cc3)c3[n+]2CCCCC3)cc1.[O-][Cl+3]([O-])([O-])[O-]	-77.7%
CCOCC(=O)Nc1cc([N+](=O)[O-])ccc1OC	15.7%
Nc1ccc(-c2nnc(-c3ccc(-c4ccccc4)cc3)o2)cc1	4.31%
O=C(CCNS(=O)(=O)c1cccs1)NC1CCN(Cc2ccccc2)CC1	9.19%

Compound	hERG current change (%, negative = inhibition) at 10uM
Cc1ncoc1C(=O)N1CCc2c([nH]c3ccccc23)C1C1CCCCC1 (stereo not drawn)	1.89%
CC1CCN(C(=O)COC(=O)c2cc3ccccc3cc2O)CC1	3.92%
CCN(CC(=O)Nc1c(F)cccc1F)C(=O)c1ccc(C2SCCS2)cc1	0.0972%
CC(=O)N1CCN(C(=O)c2cccc(S(=O)(=O)NCc3ccccc3)c2)CC1	5.5%
CCc1c(C)nc2ncnn2c1N1CCCC(C(=O)NCc2cccs2)C1 (stereo not drawn)	-19.1%
CCOC(=O)CSc1nc2c(sc3ccc([N+](=O)[O-])cc32)c(=O)n1Cc1ccco1	-32.4%
Cc1ccc2c(c1)C(c1ccccc1)N(C(=O)c1ccc(S(=O)(=O)N3CCOCC3)cc1)CC(=O)N2 (stereo not drawn)	-19.1%
O=[N+]([O-])c1cc(CN2CCN(c3ccccc3)CC2)c(O)c2ncccc12	-7.8%
O=C(O)c1ccc(COc2ccc3c4c(c(=O)oc3c2)CCC4)o1	21.4%
COc1ccc(CNC(=S)Nc2ccccc2)cc1	7.34%
Cc1[nH]c2ccccc2c1C(=O)C(=O)N1CCC2(CC1)OCCO2	7.95%
COc1cc(OC)cc(-c2nc3ccccc3c(=O)n2OC(=O)c2ccccc2C)c1	10.6%
CCc1ccc(NC(=O)c2ccccc2Br)cc1	-11.2%
O=C(c1ccc(S(=O)(=O)N2CCCCCC2)cc1)N1CCN(Cc2ccccc2)CC1	-19.5%
O=C(CN(Cc1ccco1)C(=O)Cn1nnc(-c2cccs2)n1)NCc1ccccc1	-51.7%
CC1(OC(=O)C2CCCC2)C(=O)C=C2C=C(c3ccsc3)N(CCCCO)C=C2C1=O (stereo not drawn)	1.16%
CCc1ccc(N(CC(=O)NCc2cccnc2)S(=O)(=O)c2ccccc2)cc1	-27%
CCOC(=O)c1cc(-c2ccc3c(c2)OCCO3)nc2c1c(C)nn2CCC#N	3.85%
CCC(C)Sc1cc(-c2nc3ccc(C)cn3c2NCc2ccccc2)ccc1OC.O=C(O)C(F)(F)F (stereo not drawn)	-1.12%
COc1cccc(C(=O)Nc2cccc(-c3nnc(-c4ccco4)o3)c2)c1	-51.4%
COc1cc(CN2CCC(CO)(CCOc3ccccc3)CC2)cc(OC)c1	-67.3%
Cc1oc(-c2ccccc2F)nc1CS(=O)CC(=O)NCc1cccs1 (stereo not drawn)	-12%

Compound	hERG current change (%, negative = inhibition) at 10uM
COc1cc(/C(C)=N/NC(=O)CN2CCN(S(=O)(=O)c3ccc(C)cc3)CC2)ccc1O	-11.6%
CN(C)CCCCOc1ccccc1F.O=C(O)C(=O)O	14.4%
CCC(NC(=O)c1ccccc1NC(=O)c1ccco1)C(=O)NC1CCCCC1 (stereo not drawn)	-22.5%
Cc1ccc(NC(=O)CCN2C(=O)c3ccccc3C2=O)cc1C	4.19%
COc1cccc(CNC(=O)CCC2CCCN(C(=O)c3cc(C)on3)C2)c1 (stereo not drawn)	5.3%
COc1ccc(-n2nc3c(N4CCC(C(=O)N5CCCCCC5)CC4)nnc(C)c3c2C)cc1	-53.7%
Nc1nc(CCl)nc(Nc2ccccc2)n1	20.7%
CCn1cc(C(=O)NCCCN2CCCCCC2)c(=O)c2cc(S(=O)(=O)N3CCc4ccccc4C3)ccc21	-77.7%
O=C(CCCn1c(=S)[nH]c2cc3c(cc2c1=O)OCO3)N1CCN(c2ccccc2F)CC1	20.6%
COc1ccccc1C(=O)NNC1=C(C(=O)C(F)(F)F)CCC1	-2.03%
Cc1cc(/C=C2/SC(=O)N(CC(=O)N3CCCC3)C2=O)c(C)n1C	-5.16%
Cc1cc(C)nc(SCc2nnc(SCC#N)n2-c2cccc(Cl)c2)n1	-17.6%
CCCSc1cc(N2CCN(C)CC2)nc(-c2ccc(OC)cc2)n1.Cl	-29.2%
COc1ccc(CSc2nc3ccccc3c(=O)[nH]2)cc1F	36.6%
COc1ccc(-c2cc3nc(-c4ccccc4)cc(N4CCC(O)CC4)n3n2)cc1	-7.45%
O=C(CCc1ccncc1)NC1CCCc2c1cnn2-c1cc(F)cc(F)c1 (stereo not drawn)	-56.5%
CCc1ccccc1NC(=O)COc1ccc2c(=O)c(Oc3cc(C)ccc3C)coc2c1	10.5%
N=c1n(CC(=O)c2ccc(Br)cc2)c2ccccc2n1Cc1ccccc1.[Br-]	-9.25%
COc1cccc(/C=C2/Sc3ccc(C(=O)NCCCN4CCCC4)cc3NC2=O)c1	-59.8%
CCN(CCCNC(=O)C1CCN(S(=O)(=O)CC)CC1)c1ccccc1	-21.7%
CC(O)c1nc2ccccc2n1CC(=O)Nc1ccc(F)cc1Cl (stereo not drawn)	14.2%
Cc1ccsc1-c1nc(CN(C)C(C2CC2)C2CC2)c(C)o1	-76%

Compound	hERG current change (%, negative = inhibition) at 10uM
CCc1ccccc1NC(=O)c1cc(-c2cccc(O)c2)on1	12.7%
Cc1cc(-c2nnc(SCC(=O)Nc3cccc(F)c3)n2N)n[nH]1	6.38%
COc1ccc(Cn2c(=S)[nH]c3cc(C(=O)NCCCN4CCOCC4)ccc3c2=O)cc1	24.1%
O=C1CC(c2ccc(F)cc2)Cc2nc(N3CCN(c4ccccc4)CC3)ncc21 (stereo not drawn)	1.48%
COc1ccc(-n2ncc3c2CC(C)(C)CC3NC(=O)c2ccnn2C)cc1 (stereo not drawn)	-78%
COc1cccc(CN2CCC(C(=O)N3CCN(c4ccccc4F)CC3)CC2)c1	-53%
O=S(=O)(c1ccccc1)N1CCC(n2cnc3ccccc32)CC1	-64%
CC(C)=CCN1CCN(Cc2nc(C(C)C)cs2)CC1CCO (stereo not drawn)	-12.9%
O=C(C1CCN(S(=O)(=O)c2cccnc2)CC1)N1CCN(c2cccc(Cl)c2)CC1	-31.5%
COc1ccc(S(=O)(=O)NCC(c2ccco2)N2CCOCC2)cc1 (stereo not drawn)	-19.1%
CC(=O)N1CCCN(C(=O)c2cc(COc3c(F)cccc3F)on2)CC1	6.58%
COc1ccc(CNC(=O)CCOc2ccc(C(C)(C)C)cc2)cc1	8.47%
Nc1cc2c(cc1[N+](=O)[O-])OCCOCCOCCO2	0.413%
CCOC(=O)c1snc(C(=O)NC2CCCCC2)c1N	-6.13%
O=C(CC1OC(=O)c2ccccc21)Nc1cc(Cl)ccc1N1CCCC1 (stereo not drawn)	-8.18%
COc1ccc2[nH]cc(C(=O)CN3CCN(C4CCCCC4)CC3)c2c1	-54.8%
CCC(C)C(NC(=O)C1CCC(C)CC1)C(=O)NCCc1ccc(S(N)(=O)=O)cc1 (stereo not drawn)	4.32%
CC1COc2c(N3CCN(C)CC3)c(F)cc3c(=O)c(C(=O)O)cn1c23 (stereo not drawn)	18.2%
O=C(NCCCCNC(=O)c1ccc(F)cc1)c1ccc(F)cc1	13.3%
CCNC(=S)N/N=C/c1c(Cl)cccc1Cl	18.1%
O=C(NCCc1ccc(Cl)cc1)c1ccc(CS(=O)Cc2ccc(Cl)cc2)o1 (stereo not drawn)	-39.8%
